# In PubChem BioAssay (EPA / NIEHS):
# Results filed as inconclusive are left out. A structure can be active in one record and inactive in another. Active and inactive are the calls of the source. Rule for the calls, unless noted: active = hit-call score of the fitted dose curve at least 0.9, where 1 is the maximum; inconclusive = response in the unintended direction; inactive = score below 0.9.
# How the values were obtained:
# [1] = ATG_M_61_CIS: Attagene CIS-FACTORIAL HepG2 Assay for M61 Transcription Factor (Internal Marker) (AID 2282937; active = hit-call score of the fitted dose curve at least 0.9, where 1 is the maximum; inactive = score below 0.9); details: HepG2 Attagene CIS-FACTORIAL M61 internal marker reporter; actives raise or lower the signal
# Outline: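 Human liver HepG2, transient MRTU transfection (cis promoter elements), 24 h compound. Total RNA → oligo(dT) RT → PCR → FAM label → HpaI → CE. Internal background marker; bidirectional fitting, DMSO = baseline.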
# [2] = ATG_GRE_CIS: Attagene CIS-FACTORIAL HepG2 Assay for human Glucocorticoid Response Elements (GRE) (AID 2282947; active = hit-call score of the fitted dose curve at least 0.9, where 1 is the maximum; inactive = score below 0.9); details: HepG2 GRE cis-reporter, Attagene multiplex mRNA; actives raise or lower the signal
# Outline: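 HepG2 cells transiently transfected with multiple cis-promoter reporter units measure endogenous TF activity; 24 h compound exposure. Reporter mRNA quantified by RT-PCR, FAM labelling, HpaI digestion and capillary electrophoresis; bidirectional fit vs DMSO baseline.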
# [3] = target: Hepatocyte nuclear factor 6 (Homo sapiens) (UniProt Q9UBC0); assay: ATG_HNF6_CIS: Attagene CIS-FACTORIAL HepG2 Assay for human Hepatocyte Nuclear Factor 6 (HNF6) (AID 2282952; active = hit-call score of the fitted dose curve at least 0.9, where 1 is the maximum; inactive = score below 0.9); details: HepG2 Attagene cis-factorial HNF6 reporter transcription; actives raise or lower the signal
# Sequence of Hepatocyte nuclear factor 6 (Homo sapiens) (Q9UBC0 whole entry, looked up, the tested form may be a part): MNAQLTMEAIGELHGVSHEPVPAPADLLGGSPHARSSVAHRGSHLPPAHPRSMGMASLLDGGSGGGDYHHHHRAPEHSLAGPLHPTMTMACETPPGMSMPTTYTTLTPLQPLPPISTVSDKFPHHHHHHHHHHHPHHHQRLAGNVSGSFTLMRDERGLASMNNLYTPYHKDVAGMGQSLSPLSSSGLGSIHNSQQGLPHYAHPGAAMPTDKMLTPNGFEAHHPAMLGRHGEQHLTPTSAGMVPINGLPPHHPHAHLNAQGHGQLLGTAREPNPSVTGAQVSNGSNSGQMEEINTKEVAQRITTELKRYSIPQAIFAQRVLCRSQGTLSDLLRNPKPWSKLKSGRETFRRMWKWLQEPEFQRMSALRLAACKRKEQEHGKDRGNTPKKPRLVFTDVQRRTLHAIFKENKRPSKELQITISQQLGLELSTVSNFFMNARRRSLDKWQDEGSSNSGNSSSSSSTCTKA
# Outline: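 Reporter mRNA induction or loss in HepG2 after 24 h exposure; transient cis-MRTU transfection; fragments quantified by capillary electrophoresis; bidirectional analysis, DMSO as negative control.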
# [4] = ATG_MRE_CIS: Attagene CIS-FACTORIAL HepG2 Assay for human Metal Responsive Element (MRE) (AID 2282954; active = hit-call score of the fitted dose curve at least 0.9, where 1 is the maximum; inactive = score below 0.9); details: HepG2 MRE cis-reporter transcription, Attagene multiplex; actives raise or lower the signal
# Outline: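 HepG2 cells transiently transfected with multiple cis-element reporter units measure endogenous MTF1-driven transcription. After 24 h compound exposure, reporter mRNA is quantified by RT-PCR with 6-FAM labelling, HpaI digestion and capillary electrophoresis; bidirectional fits versus DMSO.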
# [5] = ATG_PBREM_CIS: Attagene CIS-FACTORIAL HepG2 Assay for human Phenobarbital-responsive Enhancer Module (PBREM) (AID 2282955; active = hit-call score of the fitted dose curve at least 0.9, where 1 is the maximum; inactive = score below 0.9); details: HepG2 PBREM cis-reporter, Attagene multiplexed transcription; actives raise or lower the signal
# Outline: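 Endogenous transcription factors in human liver HepG2 cells drive a PBREM cis-element reporter, whose transcript level after 24 h treatment is quantified by RT-PCR with capillary electrophoresis; activity fitted in both directions against DMSO.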
# [6] = target: Paired box protein Pax-6 (Homo sapiens) (UniProt P26367); assay: ATG_Pax6_CIS: Attagene CIS-FACTORIAL HepG2 Assay for human Paired Box 6 (PAX6) (AID 2282956; active = hit-call score of the fitted dose curve at least 0.9, where 1 is the maximum; inactive = score below 0.9); details: HepG2 CIS-FACTORIAL PAX6 reporter transcription, RNA readout; actives raise or lower the signal
# Sequence of Paired box protein Pax-6 (Homo sapiens) (P26367 whole entry, looked up): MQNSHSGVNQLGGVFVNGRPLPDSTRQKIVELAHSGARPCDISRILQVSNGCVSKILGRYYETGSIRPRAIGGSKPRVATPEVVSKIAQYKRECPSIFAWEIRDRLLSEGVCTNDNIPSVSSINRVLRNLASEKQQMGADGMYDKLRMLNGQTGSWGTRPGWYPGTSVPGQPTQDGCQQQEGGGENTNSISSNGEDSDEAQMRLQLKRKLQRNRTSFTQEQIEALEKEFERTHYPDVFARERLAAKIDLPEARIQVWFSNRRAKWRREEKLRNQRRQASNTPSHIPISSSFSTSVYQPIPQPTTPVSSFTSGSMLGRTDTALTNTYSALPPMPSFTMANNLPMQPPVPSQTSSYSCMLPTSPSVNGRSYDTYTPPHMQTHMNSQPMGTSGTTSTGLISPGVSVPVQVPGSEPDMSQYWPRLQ
# Outline: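 HepG2 cells transiently transfected with cis-promoter-driven multiplexed reporter units sensing endogenous transcription factor activity; 24 h chemical exposure. Reporter mRNA quantified by RT-PCR, 6-FAM labelling, HpaI digestion and capillary electrophoresis; bidirectional fit versus DMSO baseline.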
# [7] = ATG_RORE_CIS: Attagene CIS-FACTORIAL HepG2 Assay for human RAR-related Orphan Receptor Element (RORE) (AID 2282959; active = hit-call score of the fitted dose curve at least 0.9, where 1 is the maximum; inactive = score below 0.9); details: HepG2 Attagene cis-factorial RORE reporter, mRNA; actives raise or lower the signal
# Outline: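 Transient MRTU transfection of human HepG2 liver cells (FuGene 6); 24 h compound exposure; TriZol RNA, oligo(dT) RT, PCR, FAM labeling, HpaI cut, CE fragment analysis. DMSO = negative control/baseline.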
# [8] = ATG_M_06_TRANS: Attagene TRANS-FACTORIAL HepG2 Assay for M06 Transcription Factor (Internal Marker) (AID 2282983); details: HepG2 Attagene TRANS M06 internal marker reporter
# Outline: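 Measured by capillary electrophoresis of fluorescently labelled RT-PCR products, this endpoint reflects reporter mRNA in HepG2 cells harbouring exogenous NR-GAL4 reporter constructs after 24 h exposure, with DMSO as baseline.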
# [9] = target: Myc proto-oncogene protein (Homo sapiens) (UniProt P01106); assay: ATG_Myc_CIS: Attagene CIS-FACTORIAL HepG2 Assay for human Myelocytomatosis (Myc) Proto-Oncogene Transcription Factor (AID 2282990; active = hit-call score of the fitted dose curve at least 0.9, where 1 is the maximum; inactive = score below 0.9); details: HepG2, Attagene cis-reporter transcription factor activity; actives raise or lower the signal
# Sequence of Myc proto-oncogene protein (Homo sapiens) (P01106 whole entry, looked up): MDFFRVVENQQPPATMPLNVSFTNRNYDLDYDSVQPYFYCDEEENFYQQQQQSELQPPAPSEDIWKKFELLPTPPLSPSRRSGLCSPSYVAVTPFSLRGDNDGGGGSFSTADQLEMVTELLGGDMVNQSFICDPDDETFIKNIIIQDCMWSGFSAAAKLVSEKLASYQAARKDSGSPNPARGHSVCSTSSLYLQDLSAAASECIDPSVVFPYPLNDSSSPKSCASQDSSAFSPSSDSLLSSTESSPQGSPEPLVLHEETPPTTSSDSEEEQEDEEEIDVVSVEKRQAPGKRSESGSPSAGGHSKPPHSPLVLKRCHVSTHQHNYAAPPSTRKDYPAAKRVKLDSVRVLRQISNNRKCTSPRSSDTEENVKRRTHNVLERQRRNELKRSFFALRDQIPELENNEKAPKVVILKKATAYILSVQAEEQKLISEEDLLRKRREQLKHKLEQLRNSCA
# Outline: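 DMSO-normalised, bidirectionally fitted reporter mRNA signal. HepG2 cells transfected with cis reporter constructs, treated 24 h; transcripts detected by RT-PCR, 6-FAM primer extension and CE.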
# [10] = ATG_NF_kB_CIS: Attagene CIS-FACTORIAL HepG2 Assay for human Nuclear Factor Kappa B (NF-kB) (AID 2282991; active = hit-call score of the fitted dose curve at least 0.9, where 1 is the maximum; inactive = score below 0.9); details: HepG2 Attagene cis-factorial NF-kB reporter mRNA; actives raise or lower the signal
# Outline: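 Transient MRTU transfection of human HepG2 liver cells → 24 h chemical exposure → total RNA, oligo(dT) RT → PCR, 6-FAM primer extension, HpaI digest 2 h 37 C → CE fragment analysis. Bidirectional fitting, DMSO negative control.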
# [11] = target: human Peroxisome Proliferator-activated Receptor alpha (PPARa), PPARA (gene 5465) (UniProt Q07869); assay: ATG_PPARa_TRANS: Attagene TRANS-FACTORIAL HepG2 Assay for human Peroxisome Proliferator-activated Receptor alpha (PPARa) (AID 2283001)
# Sequence of human Peroxisome Proliferator-activated Receptor alpha (PPARa), PPARA (gene 5465) (Q07869 whole entry, looked up, the tested form may be a part): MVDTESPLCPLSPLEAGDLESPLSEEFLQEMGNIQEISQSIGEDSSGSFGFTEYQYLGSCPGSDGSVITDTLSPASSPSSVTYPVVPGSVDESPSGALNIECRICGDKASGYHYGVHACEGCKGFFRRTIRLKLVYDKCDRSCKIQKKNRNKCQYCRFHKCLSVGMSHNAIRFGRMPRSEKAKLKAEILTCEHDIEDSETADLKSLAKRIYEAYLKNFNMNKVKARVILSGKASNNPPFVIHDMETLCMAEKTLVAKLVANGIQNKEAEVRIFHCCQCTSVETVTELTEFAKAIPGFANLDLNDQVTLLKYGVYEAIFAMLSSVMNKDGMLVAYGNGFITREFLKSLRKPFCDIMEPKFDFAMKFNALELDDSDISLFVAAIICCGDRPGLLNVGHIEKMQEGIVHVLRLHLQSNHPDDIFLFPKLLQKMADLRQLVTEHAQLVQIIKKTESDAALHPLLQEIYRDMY
# Outline: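 HepG2 cells transiently transfected with multiplexed GAL4-UAS reporter units and chimeric NR-Gal4 constructs were dosed for 24 h. Reporter mRNA was measured by RT-PCR with fluorescent labelling and capillary electrophoresis; gain of signal fitted against DMSO.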
# [12] = target: Peroxisome proliferator-activated receptor gamma (Homo sapiens) (UniProt P37231); assay: ATG_PPARg_TRANS: Attagene TRANS-FACTORIAL HepG2 Assay for human Peroxisome Proliferator-activated Receptor-gamma (PPARg) (AID 2283007)
# Sequence of Peroxisome proliferator-activated receptor gamma (Homo sapiens) (P37231 whole entry, looked up, the tested form may be a part): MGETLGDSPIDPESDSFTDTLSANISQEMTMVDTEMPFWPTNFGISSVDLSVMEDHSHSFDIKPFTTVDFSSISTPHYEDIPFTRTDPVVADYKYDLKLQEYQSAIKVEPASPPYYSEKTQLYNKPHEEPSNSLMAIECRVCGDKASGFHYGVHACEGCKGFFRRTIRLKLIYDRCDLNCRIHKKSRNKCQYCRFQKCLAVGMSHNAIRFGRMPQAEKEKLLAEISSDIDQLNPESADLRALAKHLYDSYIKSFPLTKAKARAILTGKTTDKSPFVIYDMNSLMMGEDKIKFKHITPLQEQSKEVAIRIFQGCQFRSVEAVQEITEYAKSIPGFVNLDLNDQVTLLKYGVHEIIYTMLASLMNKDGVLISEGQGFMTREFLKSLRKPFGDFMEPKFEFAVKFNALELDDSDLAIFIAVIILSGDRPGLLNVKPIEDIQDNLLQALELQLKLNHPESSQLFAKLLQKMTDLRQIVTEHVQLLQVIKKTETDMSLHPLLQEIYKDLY
# Outline: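 Transient transfection of HepG2 with GAL4-UAS-driven reporter units; chemical dosing 24 h; total RNA → oligo(dT) RT → PCR with reporter primers → 6-FAM primer extension → HpaI digest 2 h 37 C → capillary electrophoresis. Positive direction vs DMSO.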
# [13] = target: Nuclear receptor subfamily 1 group I member 2 (Homo sapiens) (UniProt O75469); assay: ATG_PXR_TRANS: Attagene TRANS-FACTORIAL HepG2 Assay for human Pregnane X Receptor (PXR) (AID 2283008)
# Sequence of Nuclear receptor subfamily 1 group I member 2 (Homo sapiens) (O75469 whole entry, looked up, the tested form may be a part): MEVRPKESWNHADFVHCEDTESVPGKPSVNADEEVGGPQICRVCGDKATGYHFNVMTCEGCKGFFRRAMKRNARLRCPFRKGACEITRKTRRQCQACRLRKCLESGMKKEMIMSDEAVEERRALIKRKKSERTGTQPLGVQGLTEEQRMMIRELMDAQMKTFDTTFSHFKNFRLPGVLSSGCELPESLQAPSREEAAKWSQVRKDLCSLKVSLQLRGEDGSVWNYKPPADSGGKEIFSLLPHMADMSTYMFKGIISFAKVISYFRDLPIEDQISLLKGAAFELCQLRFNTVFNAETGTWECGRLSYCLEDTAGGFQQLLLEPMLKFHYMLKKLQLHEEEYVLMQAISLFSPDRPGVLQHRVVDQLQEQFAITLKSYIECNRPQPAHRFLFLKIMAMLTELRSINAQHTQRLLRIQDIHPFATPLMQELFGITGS
# Outline: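 HepG2 cells transiently transfected with GAL4-UAS reporter units and PXR-Gal4 chimera, exposed 24 h. Reporter mRNA quantified by RT-PCR, fluorescent labelling, HpaI digestion and capillary electrophoresis; gain of signal vs DMSO.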
# [14] = target: human Retinoid X Receptor beta (RXRb), RXRB (gene 6257) (UniProt P28702); assay: ATG_RXRb_TRANS: Attagene TRANS-FACTORIAL HepG2 Assay for human Retinoid X Receptor beta (RXRb) (AID 2283013)
# Sequence of human Retinoid X Receptor beta (RXRb), RXRB (gene 6257) (P28702 whole entry, looked up): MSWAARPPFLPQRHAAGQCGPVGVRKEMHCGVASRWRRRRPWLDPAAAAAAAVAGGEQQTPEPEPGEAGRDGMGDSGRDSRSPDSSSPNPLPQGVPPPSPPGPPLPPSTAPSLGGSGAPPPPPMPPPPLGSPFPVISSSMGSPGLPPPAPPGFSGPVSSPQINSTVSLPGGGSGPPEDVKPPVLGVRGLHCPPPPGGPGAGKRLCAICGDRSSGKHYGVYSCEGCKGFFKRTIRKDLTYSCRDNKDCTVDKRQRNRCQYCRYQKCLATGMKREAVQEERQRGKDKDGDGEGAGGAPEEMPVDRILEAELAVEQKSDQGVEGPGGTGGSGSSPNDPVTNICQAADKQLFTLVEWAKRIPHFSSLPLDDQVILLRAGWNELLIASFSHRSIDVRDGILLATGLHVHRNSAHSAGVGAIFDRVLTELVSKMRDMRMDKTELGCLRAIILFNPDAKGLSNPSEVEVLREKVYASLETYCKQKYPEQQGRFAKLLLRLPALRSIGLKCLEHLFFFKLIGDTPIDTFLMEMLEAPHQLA
# Outline: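 Multiplexed TRANS reporter assay in HepG2; 24 h dosing; reporter mRNA by RT-PCR/CE fluorescence; gain-of-signal relative to DMSO.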
# [15] = target: Cellular tumor antigen p53 (Homo sapiens) (UniProt P04637); assay: TOX21_p53_BLA_p2_ratio: Tox21 HCT-116 p53 Agonism Beta-lactamase Assay, Ratio, Phase 2 (AID 2283592)
# Sequence of Cellular tumor antigen p53 (Homo sapiens) (P04637 whole entry, looked up): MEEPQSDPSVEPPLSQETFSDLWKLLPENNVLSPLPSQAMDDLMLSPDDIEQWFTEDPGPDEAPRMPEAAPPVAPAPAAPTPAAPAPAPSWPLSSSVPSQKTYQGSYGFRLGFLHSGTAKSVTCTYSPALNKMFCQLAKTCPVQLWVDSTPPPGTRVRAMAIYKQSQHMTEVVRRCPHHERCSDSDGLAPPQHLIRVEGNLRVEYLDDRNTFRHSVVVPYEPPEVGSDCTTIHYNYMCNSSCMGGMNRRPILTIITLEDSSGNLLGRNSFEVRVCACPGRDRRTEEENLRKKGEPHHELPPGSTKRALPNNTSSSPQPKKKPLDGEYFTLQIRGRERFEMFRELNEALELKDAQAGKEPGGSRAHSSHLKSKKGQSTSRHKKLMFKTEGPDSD
# Outline: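 An inducible beta-lactamase reporter in HCT116 cells signals p53 pathway activation. After 16 h chemical exposure at 37C, cells load CCF4-AM substrate for 2 h at room temperature; activity is the cleaved/uncleaved emission ratio relative to DMSO.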
# [16] = target: Cellular tumor antigen p53 (Homo sapiens) (UniProt P04637); assay: TOX21_p53_BLA_p3_ratio: Tox21 HCT-116 p53 Agonism Beta-lactamase Assay, Ratio, Phase 3 (AID 2283596)
# Outline: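 HCT116 p53-bla cells (4000/well) given compound in DMSO (217-fold dilution) after 5 h, incubated 16 h at 37C. CCF4-AM substrate 2 h at room temperature; 460/530 nm emission ratio, gain fitted against DMSO.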
# [17] = target: Cellular tumor antigen p53 (Homo sapiens) (UniProt P04637); assay: TOX21_p53_BLA_p5_ratio: Tox21 HCT-116 p53 Agonism Beta-lactamase Assay, Ratio, Phase 5 (AID 2283599)
# Outline: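 HCT-116 cells carrying a p53-inducible beta-lactamase reporter were seeded at 4000 cells/well and dosed after 5 h with compound in DMSO (217-fold dilution). After 16 h at 37C, CCF4-AM substrate was added for 2 h, and the 460/530 nm emission ratio was scored as gain-of-signal versus DMSO.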
# [18] = TOX21_p53_BLA_p5_viability: Viability Assessment in the Tox21 HCT-116 p53 Agonism Beta-lactamase Assay, Phase 5 (AID 2283600)
# Outline: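 Counter-readout for cytotoxicity: ATP-dependent luminescence from CellTiter-Glo, read in the beta-lactamase wells after 30 min at RT, following a 16 h compound exposure at 37C.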
# [19] = target: Cellular tumor antigen p53 (Homo sapiens) (UniProt P04637); assay: TOX21_p53_BLA_p4_ratio: Tox21 HCT-116 p53 Agonism Beta-lactamase Assay, Ratio, Phase 4 (AID 2283601)
# Outline: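 HCT116 cells carrying an inducible beta-lactamase reporter were plated at 4000 cells/well, rested 5 h, then exposed to compounds in DMSO (217-fold dilution) for 16 h at 37C. CCF4-AM substrate was loaded 2 h at room temperature; 460/530 nm emission ratio scored gain-of-signal versus DMSO.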
# [20] = target: Hepatocyte nuclear factor 4-alpha (Homo sapiens) (UniProt P41235); assay: ATG_HNF4a_TRANS: Attagene TRANS-FACTORIAL HepG2 Assay for human Hepatocyte Nuclear Factor 4 alpha (HNF4a) (AID 2282982); details: HepG2 HNF4a transactivation reporter, mRNA readout
# Sequence of Hepatocyte nuclear factor 4-alpha (Homo sapiens) (P41235 whole entry, looked up, the tested form may be a part): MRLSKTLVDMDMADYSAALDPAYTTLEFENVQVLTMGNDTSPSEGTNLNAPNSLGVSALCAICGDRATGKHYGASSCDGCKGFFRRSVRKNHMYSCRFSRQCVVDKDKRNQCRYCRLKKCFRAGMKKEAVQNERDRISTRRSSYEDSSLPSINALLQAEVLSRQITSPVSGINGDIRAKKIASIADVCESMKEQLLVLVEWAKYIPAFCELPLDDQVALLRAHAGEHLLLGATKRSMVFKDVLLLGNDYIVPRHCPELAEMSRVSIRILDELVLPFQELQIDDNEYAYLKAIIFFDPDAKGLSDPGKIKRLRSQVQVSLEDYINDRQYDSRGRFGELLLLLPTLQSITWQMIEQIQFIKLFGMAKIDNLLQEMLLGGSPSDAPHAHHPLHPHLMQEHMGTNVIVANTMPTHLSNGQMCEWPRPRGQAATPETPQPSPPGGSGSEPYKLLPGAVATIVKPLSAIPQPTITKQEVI
# Outline: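 HepG2 cells transiently transfected with multiplexed GAL4-UAS reporter units responsive to chimeric NR-GAL4 proteins; compound exposure 24 h. Reporter mRNA quantified by RT-PCR, 6-FAM labelling, HpaI digestion and capillary electrophoresis; gain of signal versus DMSO baseline.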
compound,measurement,setting,value
O=[N+]([O-])c1cc([N+](=O)[O-])c2ccccc2c1,outcome,[1],inactive
same,outcome,[2],inactive
same,outcome,[3],inactive
same,outcome,[4],inactive
same,outcome,[5],inactive
same,outcome,[6],inactive
same,outcome,[7],inactive
same,outcome,[8],inactive
same,outcome,[9],inactive
same,outcome,[10],inactive
same,outcome,[11],inactive
same,AC50,[12],6.62 µM (active)
same,AC50,[13],9.2 µM (active)
same,outcome,[14],inactive
same,outcome,[15],inactive
same,outcome,[16],inactive
same,outcome,[17],inactive
same,outcome,[18],inactive
same,outcome,[19],inactive
O=C1Nc2ccc(Cl)cc2C(c2ccccc2)=NC1O (stereo not drawn),outcome,[5],inactive
same,outcome,[7],inactive
same,outcome,[8],inactive
same,outcome,[9],inactive
same,outcome,[11],inactive
same,outcome,[12],inactive
same,outcome,[13],inactive
same,outcome,[14],inactive
same,outcome,[15],inactive
same,outcome,[16],inactive
same,AC50,[17],77.3 µM (active)
same,outcome,[17],inactive
same,outcome,[18],inactive
same,AC50,[19],86.7 µM (active)
same,outcome,[19],inactive
[CH3][Sn]([Cl])([Cl])[Cl],outcome,[1],inactive
same,outcome,[2],inactive
same,outcome,[3],inactive
same,outcome,[4],inactive
same,outcome,[5],inactive
same,outcome,[7],inactive
same,outcome,[20],inactive
same,outcome,[8],inactive
same,outcome,[9],inactive
same,outcome,[12],inactive
same,outcome,[13],inactive
same,outcome,[16],inactive
same,outcome,[17],inactive
same,outcome,[19],inactive
BrCBr,outcome,[1],inactive
same,outcome,[2],inactive
same,outcome,[3],inactive
same,outcome,[5],inactive
same,outcome,[6],inactive
same,outcome,[7],inactive
same,outcome,[20],inactive
same,outcome,[15],inactive
same,outcome,[16],inactive
same,outcome,[17],inactive
same,outcome,[18],inactive
same,outcome,[19],inactive
N#Cc1cccc(C#N)c1,outcome,[1],inactive
same,outcome,[2],inactive
same,outcome,[3],inactive
same,outcome,[4],inactive
same,outcome,[5],inactive
same,outcome,[6],inactive
same,outcome,[7],inactive
same,outcome,[20],inactive
same,outcome,[8],inactive
same,outcome,[9],inactive
same,outcome,[10],inactive
same,outcome,[11],inactive
same,outcome,[12],inactive
same,outcome,[13],inactive
same,outcome,[15],inactive
same,outcome,[16],inactive
same,outcome,[17],inactive
same,outcome,[18],inactive
same,outcome,[19],inactive
C=CC(=O)OCCCCOC(=O)C=C,outcome,[1],inactive
same,AC50,[2],70.5 µM (active)
same,AC50,[4],64 µM (active)
same,outcome,[5],inactive
same,outcome,[20],inactive
same,outcome,[8],inactive
same,outcome,[9],inactive
same,AC50,[10],35.3 µM (active)
same,outcome,[11],inactive
same,AC50,[12],2.14 µM (active)
same,outcome,[13],inactive
same,outcome,[14],inactive
same,AC50,[15],49.6 µM (active)
same,outcome,[16],inactive
same,outcome,[17],inactive
same,outcome,[19],inactive
COC(=O)c1ccccc1S(=O)(=O)NC(=O)Nc1nc(C)cc(C)n1,outcome,[2],inactive
same,outcome,[3],inactive
same,outcome,[5],inactive
same,outcome,[6],inactive
same,outcome,[8],inactive
same,outcome,[9],inactive
same,outcome,[10],inactive
same,outcome,[11],inactive
same,outcome,[12],inactive
same,outcome,[13],inactive
same,outcome,[14],inactive
CCOC(=O)NC(=S)Nc1ccccc1NC(=S)NC(=O)OCC,outcome,[1],inactive
same,outcome,[2],inactive
same,outcome,[3],inactive
same,outcome,[4],inactive
same,outcome,[7],inactive
same,outcome,[20],inactive
same,outcome,[8],inactive
same,outcome,[9],inactive
same,outcome,[10],inactive
same,outcome,[11],inactive
same,outcome,[12],inactive
same,AC50,[13],0.77 µM (active)
same,AC50,[15],59.6 µM (active)
same,AC50,[16],85.4 µM (active)
same,AC50,[17],77.3 µM (active)
same,outcome,[18],inactive
same,AC50,[19],64 µM (active)
